Drawing on PubChem BioAssay AID652067 (The Scripps Research Institute Molecular Screening Center, 2013), this text covers activation for 89 compounds.

Screen size: about 370,000 compounds; about 5,400 (1.5%) were called active. The entries come from a sample that favours actives as a whole. A number with no mark means an inactive call.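 Rule for the calls: active = activation above the mean of all tested compounds plus 3 SD (cut at about 5.5% in these data); inactive = the rest.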

In the assay the test system is DAF-12 nuclear receptor (Haemonchus contortus). The assay can be described thus: hcDAF-12 driven luciferase reporter activation – cell-based, luminescence, HEK293, lit1-tk-luc reporter, primary screen (AID 652067).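 Note: 100% = response to 3 µM Δ7-dafachronic acid high control.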 Conditions: HEK293 hcDAF-12 lit1-tk-luc reporter, at 6.8 µM, active compounds read high, 0% DMSO, 100% Δ7-dafachronic acid. In general terms: In a reporter assay the amount or activity of a reporter protein is the signal.
As to `CC(=O)Nc1ccc(OC[C@@H](O)CN2CCC(C(O)(c3ccccc3)c3ccccc3)CC2)cc1`, the activation was -1.17%.

As to `COCCCNC(=O)C[C@H]1C[C@@]2(C(=O)OC)C(=C[C@H](C(C)(C)C)O[C@@H]2C)N(Cc2ccc3c(c2)OCO3)C1=O`, the activation was -1.12%.

As for `O=c1[nH]c2ccccc2s1`, the activation was 1.16%. For `COc1ccc(C2=Nc3ccccc3NC(=O)C2N(C(=O)c2cc3ccccc3[nH]2)c2ccccc2)cc1` (centres undefined), the activation is 6.3% (active).

With `CN(C(N)=NC(=O)/C=C/c1ccccc1)C(C#Cc1ccccc1)Cc1ccccc1` (centres undefined), the activation is -0.54%. With `COc1ccc(CSc2nnc(-c3cccc(C)c3)n2C)cc1`, the activation was -3.02%. With `CCOCCCNC(=O)C(NC(=O)CNC(=O)c1ccccc1)c1ccc(C)cc1` (centres undefined), the activation is -0.9%.

As to `Cc1cccc(C(=O)N2CCc3c([nH]c4ccccc34)C2CC(C)C)n1` (centres undefined), the activation is 6.78% (active). Consider `CCN(CC)S(=O)(=O)c1cc(C(=O)Nc2ccccn2)ccc1C`, for which the activation was 5.61% (active).

Take `CCS(=O)(=O)N1Cc2ccccc2CC1C(=O)Nc1nc2ccc(F)cc2s1` (centres undefined): the activation was 7.31% (active). Consider `COC(=O)C1=C(C)N(Cc2ccccc2C(F)(F)F)C(=NCc2ccc(C(F)(F)F)cc2)NC1c1ccc(F)cc1` (centres undefined), for which the activation was -0.44%. Then `Cc1ccc(S(=O)(=O)NCCC(=O)NCc2ccc(Cl)cc2)cc1C`, with 2.24%; and `O=c1c2cc([N+](=O)[O-])ccc2nc2n1CCC2`, with -0.38%. Consider `CCOC(=O)Cn1c2c(n(-c3ccc(F)cc3)c1=O)C=C(c1ccccc1)[C@@H](C)C(C(=O)N(C)C1CCCCC1)=C2`, for which the activation was -0.1%. For `Cc1ccc(NC(=O)c2cc(C)nn2-c2ccccc2)c(C)c1`, the activation is -2.18%. Then `CC(C)N(Cc1ccccc1)C(=O)COC(=O)c1cnccn1`, with -0.24%. To `COC(=O)c1ccc(NC(=S)Nc2cccc(C)n2)cc1` belongs 1.84%. As to `CCCCCCCCN1C(=O)[C@@H](CC(=O)NCCCC)C[C@@]2(C(=O)OC)C1=C[C@H](C(C)(C)C)O[C@@H]2C`, the activation is 2.12%.

Consider `O=C(OC12CCCN(C1)/C(=C/c1ccccc1)C2)c1ccco1` (centres undefined), for which the activation was -0.35%. `Cc1cc(C(=O)OC(C)C(=O)Nc2cccc(S(=O)(=O)N3CCOCC3)c2)c(C)o1` (centres undefined): the activation was -0.06%. With `COc1cccc(Cn2cc(COC(=O)Nc3ccc(F)cc3)nn2)c1`, the activation was -2.13%.

On to `COc1cccc(-c2cc(CNC(=O)[C@@H](Cc3ccccc3)NC(=O)[C@H]3O[C@@H](n4cnc(C(N)=O)n4)[C@H](O)[C@@H]3O)no2)c1`, for which the activation is -1.75%. On to `O=C(O)Cn1cnc2c(NCc3ccccc3)ncnc21`, for which the activation is 0.95%. Consider `COc1ccc(-c2c3c(=O)n(C)c(=O)n(C)c3cn2-c2cccc(OC)c2)cc1`, for which the activation was 7.44% (active). As for `Cc1cc(NS(=O)(=O)c2ccc(NC(=O)CSc3nnc(SCc4ccc(F)cc4)s3)cc2)nc(C)n1`, the activation was 0.88%. As for `Cc1cccc(NC(=O)C[C@H]2CC[C@H]3[C@@H](COc4ccc(NC(=O)Nc5ccccc5)cc4C(=O)N3C)O2)c1`, the activation was -0.28%.

Regarding `COC(=O)C1=C(C)N(Cc2cccc(C(F)(F)F)c2)C(=NCc2ccccc2)NC1c1ccccc1C(F)(F)F` (centres undefined), the activation is -0.61%.

Regarding `CCOC(=O)CNC(=O)N(C)[C@H]1C[C@H]2c3[nH]c4c(-c5ccc6c(c5)OCO6)cccc4c3CCN2C(=O)[C@H]1[C@H](C)O`, the activation was -1.87%. Regarding `CN1CCOC1c1ccc(C2OCCN2C)cc1` (centres undefined), the activation is -0.23%.

As for `CCOC(=O)CNc1nc2ccccc2n2c(C)nnc12`, the activation is -0.04%. As to `O=C(Nc1cccn(Cc2c(Cl)cccc2Cl)c1=O)c1ccc(Cl)cc1`, the activation is -0.98%. Regarding `CN(C(=O)COc1ncnc2c1cnn2-c1ccccc1)C1CCCCC1`, the activation is -0.54%. As for `COc1ccccc1CCn1cnc(-c2ccccc2)c1C(C)C`, the activation was 0.67%. On to `O=C(CSC(=S)N1CCCCC1)c1c(F)cccc1F`, for which the activation is 6.39% (active). For `O=C(CSc1nnc(-c2ccccn2)n1-c1ccccc1)Nc1ccc2cn[nH]c2c1`, the activation was 1.82%. Take `O=c1cc(-c2ccccc2)[nH]c2cc(F)ccc12`: the activation was -0.52%. Then `COc1cccc(/C=C(/CC(=O)Nc2ccc(N3CCOCC3)cc2)c2nc3ccccc3s2)c1`, with 6.15% (active); and `CN(NC(=O)C1CC(=O)N(c2ccccc2)C1)C1=NS(=O)(=O)c2ccccc21` (centres undefined), with 1.93%. For the compound `COc1cc(C(=O)Nc2ncccc2C)ccc1OCC(=O)N1CCOCC1`, the activation is -1.69%.

Regarding `CN1C(=O)C2CC(O)C(SC3CC4C(=O)N(C)C(=O)C4CC3O)CC2C1=O` (centres undefined), the activation is 0.52%. Take `COC(=O)C1=C(C)N(Cc2ccc(C(F)(F)F)cc2)C(=NCc2ccc(C(F)(F)F)cc2)NC1c1cccc(Cl)c1` (centres undefined): the activation was -0.62%. As for `COc1ccc(C#CCNCc2ccc(OC)cc2OC)cc1`, the activation was -3.08%.

`CN1C(=O)c2cc(NS(C)(=O)=O)ccc2OC[C@@H]2O[C@@H](CC(=O)NCc3ccc(-c4ccccc4)cc3)CC[C@H]21`: the activation is 0.33%. Regarding `CCCCn1c(N)c(N(CCOC)C(=O)c2cccc(S(=O)(=O)N3CCCCC3)c2)c(=O)[nH]c1=O`, the activation was -0.97%. Consider `COC(=O)C1=NN(c2ccccc2)C2C(=O)N(c3ccccc3OC)C(=O)C12` (centres undefined), for which the activation is 9.57% (active). As to `CC(=O)c1cc(-c2ccc3ccccc3c2)c(=O)n2c1CCC2`, the activation is -0.26%. `O=C1Nc2ccccc2C1=NN=Cc1ccco1`: the activation is 1.9%. Turning to `COc1ccccc1C(=O)NCc1nnc(SC(C)C(=O)Nc2nccs2)n1C` (centres undefined), the activation is 6.99% (active). For `N[C@@H](Cc1ccccc1)C(=O)N1CCC(C(=O)NCC(=O)Nc2ccc(F)cc2)CC1`, the activation was 8.85% (active). Turning to `CC(C)Oc1c(Br)cc(Br)cc1/C=N/NC(N)=S`, the activation was -4.22%.

Turning to `COC(=O)[C@]12C[C@H](CC(=O)N3CCOCC3)C(=O)N(Cc3ccc(Cl)cc3Cl)C1=C[C@H](C(C)C)O[C@@H]2C1CC1`, the activation is -0.53%.

With `c1ccc2c(CCN3CCNC[C@H]3Cc3cccc4ccccc34)cccc2c1`, the activation is -0.26%. To `Cc1cc(=O)oc(C)c1C(=O)NCCN(C)Cc1ccccc1` belongs -0.39%. Regarding `C/C(=N/OC(=O)c1cccc(C(F)(F)F)c1)c1cnccn1`, the activation was -0.26%.

`Cc1ccc(-c2nc3ccccc3[nH]2)cc1N`: the activation was 10.9% (active).

Regarding `COc1cc(OC)cc(-c2nc(=S)n3ccsc3n2)c1`, the activation is 1.3%.

On to `CNC(=O)c1sc(Nc2ccc(OCc3ccccc3)cc2)nc1C`, for which the activation was -3.73%. For the compound `C#CCN([C@@H](C)C(=O)OCC)S(=O)(=O)c1ccc(Br)cc1F`, the activation was -0.18%. `CC(C)(C)C(=O)Nc1c(Br)c(C2CC2)nn1-c1ccccc1`: the activation was -0.94%.

On to `CC1CCCCN1CCCNC(=O)Cn1ncc2c([nH]c3ccccc32)c1=O` (centres undefined), for which the activation is 0.15%. As to `CCCC[C@H]1C2CC(OC(=O)NCc3ccccc3)C(C2)[C@H]2CCCCN21` (some centres undefined), the activation is 0.87%.

For `Cc1ccc2[nH]c(C(=O)O)c(NC(=O)c3ccccc3[N+](=O)[O-])c2c1`, the activation is 3.39%. Regarding `NC(=O)c1ccccc1N=Cc1ccc2ccccc2c1`, the activation was 10.7% (active). Take `CCOCCCNC(=O)C(NC(=O)CNC(=O)c1ccccc1)c1ccc(OC)cc1` (centres undefined): the activation was 1.22%. `C=CCN1C(=O)[C@@H](CC(=O)NCCCOCCCC)[C@]2(C(=O)OCC)CCCCC/C=C/12`: the activation was -0.92%. `Cc1ccc(C(=O)N(Cc2ccccn2)CC2CCCO2)cc1` (centres undefined): the activation was -1.39%. `O=C(CSc1nnc(COc2ccccc2)n1Cc1ccco1)c1ccc2ccccc2c1`: the activation is -2.67%. Turning to `N#CC1=C(N)Oc2c(sc3ccccc23)C1c1ccco1` (centres undefined), the activation was 6.9% (active). Regarding `COC(=O)CNC(=O)c1ccc2c(c1)S(=O)(=O)c1ccccc1C2=O`, the activation is -0.44%. With `COC(=O)C1=C(C)NC(=S)NC1c1ccc(OC)cc1` (centres undefined), the activation was -0.46%. Turning to `O=C(CSc1nc2ccccc2n1Cc1ccccc1Cl)N/N=C\c1c[nH]c2ccccc12`, the activation was 1.72%.

Regarding `Cc1cccc(C)c1NC(=O)CSc1nc2c([nH]1)c(=O)n(C)c(=O)n2C`, the activation was -0.94%.

`Cc1ccc(Cc2c(-c3ccc(C)cc3)nc3c4ccccc4ccn23)cc1`: the activation was 4.63%. `CCOC(=O)c1c(NC(=S)Nc2ccccc2)sc2c1CCN(C)C2`: the activation was 0.34%. In the case of `COCCNC(=S)N(C)[C@H]1C[C@H]2c3[nH]c4ccccc4c3CCN2C[C@H]1[C@H](C)O`, the activation is 1.74%. As to `CC(CCc1ccccc1)NC(=O)c1cnc(Cl)c(Cl)c1` (centres undefined), the activation was 6.18% (active). `CN(C)S(=O)(=O)c1cccc(C(=O)N/N=C\c2ccco2)c1`: the activation was 0.08%. In the case of `O=C(COC(=O)/C(=C/c1cccs1)c1cccs1)NCc1ccccc1Cl`, the activation is -2.32%. Then `Cc1cccc2c1N(CCOc1ccccc1)C(=O)C2=O`, with -2.22%. Regarding `COc1ccc(N2CCN(CCNS(=O)(=O)c3ccc(Cl)s3)CC2)cc1`, the activation was 0.26%.

Take `Cc1ccc(N/C=C/C(=O)c2ccccc2)cc1C`: the activation was 15% (active). On to `N#Cc1ccc(C2N=C(c3ccccc3)NO2)cc1` (centres undefined), for which the activation was 5.73% (active). Then `O=C(Nc1cccc(C(=O)O)c1)/C(=C\c1ccccc1)NC(=O)c1ccc(Br)o1`, with -0.49%; and `O=C(CSc1nc2ccccc2s1)N=Nc1c(O)[nH]c2ccccc12`, with -1.5%. `COc1cc(NC(=O)C2CCCN(S(=O)(=O)c3ccc(C(C)(C)C)cc3)C2)cc(OC)c1` (centres undefined): the activation was -1.6%. To `Clc1ccc2nc(CSc3ccccc3)cn2c1` belongs 6.03% (active). For `CCSc1nnc(-c2cc3c(s2)-c2ccccc2CC3)o1`, the activation was 2.59%. To `COc1ccc(-c2ccc3c(n2)CCCN3S(=O)(=O)c2ccc(C)cc2)cc1` belongs -0.08%; to `O=S1(=O)c2ccc(N3CCN(Cc4ccccc4F)CC3)cc2Oc2ccccc2CN1Cc1cn(Cc2ccc(Cl)cc2)nn1`, 0.96%.
